The assay deals with HL-60(TB) leukemia. Kind of assay: NCI-60 one-dose screen, 48 h (100 = growth as untreated, 0 = no growth, -100 = all killed). The conditions noted are these: 10 µM unless noted.

This is part of a sample that, as a whole, favours compounds with a hit. Of some 83,000 tested, about 20% had one in any assay.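 48-hour exposure, single concentration, 96-well plates; percent growth endpoint where 0 means no net growth. Active: below 10.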 A number with no mark means an inactive call. Calls of active or inactive are those of the source.

Take `CCN(CC)CCCC(C)N=C(C1=C(C(=NC(C)CCCN(CC)CC)c2cccc(OC)c2)C(=O)NC1=O)c1cccc(OC)c1` (centres undefined): the growth was -49.3% (active).
For the compound `O=c1[nH]c(Cc2nc3ccccc3s2)nc2cc(Br)ccc12`, the growth is 77%.
For `CCCCCCCCCCCCc1ccc(C(=O)/C=C/C(=O)O)cc1`, the growth is 26.6%.
Next, `CC(=O)c1nn(-c2ccccc2)/c(=N/N=Cc2cn(-c3ccccc3)nc2-c2cc3ccccc3oc2=O)s1`: 102%; `CNCCCOc1c(Br)cc(CCNC(=O)/C(Cc2cc(Br)c(OC)c(Br)c2)=N/O)cc1Br`: -57.1% (active).
Next, `c1ccc2c(-c3c[nH]c4ccccc34)c3c(cc2c1)[nH]c1ccccc13`: 51.5%.
The result for `Clc1ccc(-c2cnc3nonc3n2)s1` reads 29%; that for `Nc1nc2c(c3ncccc13)C(c1ccccc1)Cc1ncccc1-2` (centres undefined), 65.9%.
Turning to `NC(=O)c1cccc(-c2ccc(S(=O)(=O)Nc3ccc4c(c3)N(C(=O)C3CC3)CCC4)cc2)c1`, the growth was 1.43% (active).
Next, `O=P(OCCCl)(OCCCl)C(O)c1ccccc1Cl` (centres undefined): 96.2%; `O=C1CCC(C(=O)N/N=C/c2cc(F)ccc2F)N1` (centres undefined): 99.2%; `CN(C)[C@@H]1C(=O)C(C(=O)NCc2nc3[nH]cnc(=S)c3[nH]2)=C(O)[C@@]2(O)C(=O)C3=C(O)c4c(O)cccc4[C@@](C)(O)[C@H]3C[C@@H]12`: 4.14% (active).
As to `COc1cc(C2CC(c3ccc(Nc4ccnc5cc(Cl)ccc45)cc3)=NN2C=O)cc(OC)c1OC` (centres undefined), the growth is 19.7%.
The result for `O=C1Nc2ccccc2/C1=N/N1C(=O)CN(CCCl)C1=O` reads 96.3%.
